Unmarked numbers belong to inactive results. Unless noted, no rule for the calls is given here.

The text below walks through data of PubChem BioAssay.

Sequence of Homeobox protein Hox-A13 (Mus musculus) (Q62424 whole entry, looked up): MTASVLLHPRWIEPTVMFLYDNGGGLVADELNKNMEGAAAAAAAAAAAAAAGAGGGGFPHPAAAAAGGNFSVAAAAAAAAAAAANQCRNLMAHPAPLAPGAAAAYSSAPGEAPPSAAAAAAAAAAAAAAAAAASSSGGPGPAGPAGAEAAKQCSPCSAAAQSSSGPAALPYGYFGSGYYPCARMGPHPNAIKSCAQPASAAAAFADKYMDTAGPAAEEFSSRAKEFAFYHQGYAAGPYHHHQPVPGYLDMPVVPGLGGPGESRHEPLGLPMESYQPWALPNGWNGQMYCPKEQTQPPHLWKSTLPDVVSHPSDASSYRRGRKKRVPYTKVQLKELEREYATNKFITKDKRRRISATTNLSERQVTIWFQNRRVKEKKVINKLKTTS

The first experiment has as its target Homeobox protein Hox-A13 (Mus musculus) (UniProt Q62424). As to the kind of experiment: inhibitors of HoxA13-DNA binding, primary screen, biochemical, fluorescence polarization, labeled oligonucleotide (AID 1185). The following applies: 15 min, higher = more signal, called active from +8 up or from −8 down.
On to `Cc1ccc(F)cc1S(=O)(=O)N[C@H]1CCN(Cc2ccc(OC(C)C)cc2)C1`, for which the z-score was -5.72.

In the case of `COCCOC(=O)N1C(=O)[C@@]2(c3cc(C#CCCO)ccc31)[C@H](c1ccccc1OCCO)N1[C@H](c3ccccc3)[C@H](c3ccccc3)OC(=O)[C@H]1[C@@H]2C(N)=O`, the z-score is -3.69.

Regarding `COc1ccc(C(O)C2C=CC3C(=O)NC(=O)C3N2Nc2ccc(Cl)cc2Cl)c2ccccc12` (stereo not given), the z-score was -2.99.

Turning to `COc1ccc(C(=O)Nc2cccc(CN3C(=O)[C@]4(O[C@H](CC(=O)N5Cc6ccccc6C[C@H]5CO)[C@@H]([Si](C)(C)c5ccc(OC)cc5)[C@@H]4C)c4ccccc43)c2)cc1`, the z-score is -2.35.

Take `C=CCNC(=O)[C@@H]1[C@H]2C(=O)O[C@H](c3ccccc3)[C@H](c3ccccc3)N2[C@H](c2ccc(OCCO)cc2)[C@@]12C(=O)Nc1ccc(C#CC3(O)CCCCCC3)cc12`: the z-score is -1.92.

`C=CC[C@]1(C(=O)NCC(O)CO)COC(c2ccc(OCCCO)cc2)=N1` (stereo not given in full): the z-score is -4.55.

As to `C=CCC(OC(C)=O)[C@@H]1[C@@H](N(Cc2ccc(-c3cccc(C(F)(F)F)c3)o2)C(=O)c2ccc(-c3ccccc3)cc2)c2cc(OCCCO)ccc2N1C(=O)c1ccc2ccccc2c1` (stereo not given in full), the z-score was -1.43.

Take `C=CC[C@@]1(C(=O)N(C)C)N=C(c2ccc(OCCCO)cc2)O[C@@H]1c1ccccc1CN=[N+]=[N-]`: the z-score was -4.32.

On to `COc1ccc(C#Cc2ccc3c(c2)[C@]2(C(=O)N3)[C@H](C(=O)O)[C@H]3C(=O)O[C@H](c4ccccc4)[C@H](c4ccccc4)N3[C@@H]2c2ccccc2OCCO)cc1`, for which the z-score was -3.

For the compound `COC(=O)[C@]1(CCC(=O)OC(C)(C)C)N=C(c2ccc(OCCCO)cc2)O[C@@H]1c1ccccc1N=[N+]=[N-]`, the z-score was -2.21.

Consider `CN1C(=O)C2C=CC(C(O)c3ccc(-c4ccccc4)s3)N(NC(=O)OC(C)(C)C)C2C1=O` (stereo not given), for which the z-score is -4.15.

On to `O=C1O[C@@H](c2ccccc2)[C@@H](c2ccccc2)N2[C@@H](c3ccc(OCCO)cc3)[C@]3(C(=O)Nc4ccc(C#CC5(O)CCCCCC5)cc43)[C@@H](C(=O)O)[C@H]12`, for which the z-score was -6.03.

Consider `C=CCN1C(=O)[C@]2(O[C@H](CCn3cc([C@H](O)c4ccccc4)nn3)[C@@H]([Si](C)(C)c3ccc(OC)cc3)[C@@H]2C)c2cc(NC(=O)c3ccc(OC)cc3)ccc21`, for which the z-score is -4.56.

Regarding `CC(C)N1C(=O)C[C@@](C(=O)NCCN2CCOCC2)(c2ccc([N+](=O)[O-])cc2)[C@H]1c1ccc(CO)cc1`, the z-score was -2.52.

Consider `COC(=O)[C@@]1(Cc2ccccc2)[C@H]2c3cc(C(=O)N(C)C)n(CCSC(=N)N)c3C[C@H]2CN1C(=O)c1ccccc1`, for which the z-score is -3.8.

In the case of `CCCc1cc2c(n1CCc1ccc(Cl)cc1)C(C)C1CN(C(=O)c3ccccc3)C(C)(C(=O)OC)C21` (stereo not given), the z-score is -5.05.

For `O=C1C=C(c2ccccc2)C(=O)C2=C1CC([C@H]1Oc3ccccc3S(=O)(=O)N3CCC[C@@H]13)=CC2`, the z-score was -3.85.

As to `CC(C)(C)N1CC=CC23O[C@@H]4C=CCCOC(=O)C4[C@H]2C(=O)N(CCCCCCO)[C@@H]3C1=O` (stereo not given in full), the z-score is -3.77.

On to `O=C(NC1CC1)[C@@H]1c2ccccc2C(=O)N(Cc2cc(C(F)(F)F)cc(C(F)(F)F)c2)[C@H]1c1ccc(CO)cc1`, for which the z-score is -2.66.

As for `C=CCC(OC(C)=O)[C@@H]1[C@@H](N(Cc2cccc3ccccc23)C(=O)c2ccc(-c3ccccc3)cc2)c2cc(OCCCO)ccc2N1C(=O)Cc1ccc2ccccc2c1` (stereo not given in full), the z-score was -0.896.

On to `O=C1c2ccccc2[C@@]2(Cc3ccccc3N(Cc3ccccc3)C2=O)[C@H](c2ccc(CO)cc2)N1Cc1ccccc1Cl`, for which the z-score is -0.299.

Consider `CC1CC/C=C\[C@H]2OC34C=CCN(C(C)(C)C)C(=O)[C@H]3N(CCCO)C(=O)[C@@H]4C2C(=O)O1` (stereo not given in full), for which the z-score is -3.59.

Consider `O=C1C[C@@](C(=O)O)(c2ccc([N+](=O)[O-])cc2)[C@@H](c2ccc(CO)cc2)N1C1CCCCC1`, for which the z-score is -4.33.

In the case of `C=C(COC)/C(=C/C[C@H](OC(C)=O)c1ccccc1OCCO)c1cc(C(=O)OC)ccc1OC`, the z-score was -4.27.

Take `CC(C)N1C(=O)c2ccccc2[C@](C)(C(=O)NCC(F)(F)F)[C@@H]1c1ccc(CO)cc1`: the z-score is -1.98.

System in a further experiment: not listed separately
Put plainly: inhibitors of hydroxyurea-induced Chk1 phosphorylation, primary screen, imaging, HeLa, phospho-Chk1 antibody, percent positive cells (AID 1186). The following applies: hydroxyurea-induced phospho-Chk1 immunofluorescence imaging, higher = more signal.
Regarding `COc1ccc([Si](C)(C)[C@H]2[C@H](CC(=O)N3Cc4ccccc4C[C@H]3CO)O[C@@]3(C(=O)N(C)c4ccccc43)[C@@H]2C)cc1`, the z-score is 0.227.

Turning to `O=C1O[C@H](Cc2ccccc2)[C@@H]2[C@H]3C=CCCC=C3CN2[C@H]1Cc1ccc(O)cc1`, the z-score was 0.167.

Take `CCOc1cc(C(O)C2C=CC3C(=O)N(c4ccccc4)C(=O)C3N2Nc2ccccc2F)ccc1O` (stereo not given): the z-score was -0.379.

For the compound `[N-]=[N+]=NCc1ccccc1[C@@H]1OC(c2ccc(OCCCO)cc2)=N[C@]1(Cc1ccccc1N=[N+]=[N-])C(=O)O`, the z-score was 0.277.

Regarding `[N-]=[N+]=Nc1ccccc1C[C@@]1(C(=O)NCC(O)CO)N=C(c2ccc(OCCCO)cc2)O[C@@H]1c1ccccc1` (stereo not given in full), the z-score is -0.416.

Regarding `C=CCC(OC(C)=O)[C@@H]1[C@@H](N(Cc2ccc(-c3cccc(C(F)(F)F)c3)o2)C(=O)Cc2ccc(F)cc2)c2cc(OCCCO)ccc2N1C(=O)Cc1ccc2ccccc2c1` (stereo not given in full), the z-score was 0.19.

For `COc1cc(CO)cc(I)c1O[C@H]1C=C(C(=O)NCCO)C[C@@H]2O[C@H]12`, the z-score was 0.552.

Turning to `CCCC=C(CCC)[C@@H](NC(=O)OCC(C)C)c1ccc(C(=O)OC)cc1`, the z-score was -0.468.

Take `COC(=O)[C@@]1(Cc2ccc(F)cc2)[C@H]2c3cc(C(=O)N(C)C)n(CCc4ccc(O)c(O)c4)c3C[C@H]2CN1C(=O)c1ccccc1`: the z-score was -0.361.

Turning to `CC(C)=CCCC(C)=CC(O)C1C=CC2C(=O)NC(=O)C2N1Nc1ccc(Cl)cc1Cl` (stereo not given), the z-score is 1.39.

`Cc1ccc(F)cc1S(=O)(=O)N[C@H]1CCN(Cc2ccc(OC(C)C)cc2)C1`: the z-score is -0.0604.

Regarding `COCCOC(=O)N1C(=O)[C@@]2(c3cc(C#CCCO)ccc31)[C@H](c1ccccc1OCCO)N1[C@H](c3ccccc3)[C@H](c3ccccc3)OC(=O)[C@H]1[C@@H]2C(N)=O`, the z-score is -0.271.

Take `COc1ccc(C(O)C2C=CC3C(=O)NC(=O)C3N2Nc2ccc(Cl)cc2Cl)c2ccccc12` (stereo not given): the z-score is -0.0602.

Turning to `COc1ccc(C(=O)Nc2cccc(CN3C(=O)[C@]4(O[C@H](CC(=O)N5Cc6ccccc6C[C@H]5CO)[C@@H]([Si](C)(C)c5ccc(OC)cc5)[C@@H]4C)c4ccccc43)c2)cc1`, the z-score was 1.01.

Turning to `C=CCNC(=O)[C@@H]1[C@H]2C(=O)O[C@H](c3ccccc3)[C@H](c3ccccc3)N2[C@H](c2ccc(OCCO)cc2)[C@@]12C(=O)Nc1ccc(C#CC3(O)CCCCCC3)cc12`, the z-score was -0.0427.

In the case of `C=CC[C@]1(C(=O)NCC(O)CO)COC(c2ccc(OCCCO)cc2)=N1` (stereo not given in full), the z-score is 0.0293.

As for `C=CCC(OC(C)=O)[C@@H]1[C@@H](N(Cc2ccc(-c3cccc(C(F)(F)F)c3)o2)C(=O)c2ccc(-c3ccccc3)cc2)c2cc(OCCCO)ccc2N1C(=O)c1ccc2ccccc2c1` (stereo not given in full), the z-score is 0.366.

In the case of `C=CC[C@@]1(C(=O)N(C)C)N=C(c2ccc(OCCCO)cc2)O[C@@H]1c1ccccc1CN=[N+]=[N-]`, the z-score is -0.274.

Take `COc1ccc(C#Cc2ccc3c(c2)[C@]2(C(=O)N3)[C@H](C(=O)O)[C@H]3C(=O)O[C@H](c4ccccc4)[C@H](c4ccccc4)N3[C@@H]2c2ccccc2OCCO)cc1`: the z-score was 0.135.

Turning to `COC(=O)[C@]1(CCC(=O)OC(C)(C)C)N=C(c2ccc(OCCCO)cc2)O[C@@H]1c1ccccc1N=[N+]=[N-]`, the z-score is 0.0989.

Turning to `CN1C(=O)C2C=CC(C(O)c3ccc(-c4ccccc4)s3)N(NC(=O)OC(C)(C)C)C2C1=O` (stereo not given), the z-score is 0.307.

In the case of `O=C1O[C@@H](c2ccccc2)[C@@H](c2ccccc2)N2[C@@H](c3ccc(OCCO)cc3)[C@]3(C(=O)Nc4ccc(C#CC5(O)CCCCCC5)cc43)[C@@H](C(=O)O)[C@H]12`, the z-score is -0.167.

On to `C=CCN1C(=O)[C@]2(O[C@H](CCn3cc([C@H](O)c4ccccc4)nn3)[C@@H]([Si](C)(C)c3ccc(OC)cc3)[C@@H]2C)c2cc(NC(=O)c3ccc(OC)cc3)ccc21`, for which the z-score was -0.552.

Regarding `CC(C)N1C(=O)C[C@@](C(=O)NCCN2CCOCC2)(c2ccc([N+](=O)[O-])cc2)[C@H]1c1ccc(CO)cc1`, the z-score is 0.159.

On to `COC(=O)[C@@]1(Cc2ccccc2)[C@H]2c3cc(C(=O)N(C)C)n(CCSC(=N)N)c3C[C@H]2CN1C(=O)c1ccccc1`, for which the z-score is 0.835.

Regarding `CCCc1cc2c(n1CCc1ccc(Cl)cc1)C(C)C1CN(C(=O)c3ccccc3)C(C)(C(=O)OC)C21` (stereo not given), the z-score is 0.853.

`O=C1C=C(c2ccccc2)C(=O)C2=C1CC([C@H]1Oc3ccccc3S(=O)(=O)N3CCC[C@@H]13)=CC2`: the z-score was 0.079.

In the case of `CC(C)(C)N1CC=CC23O[C@@H]4C=CCCOC(=O)C4[C@H]2C(=O)N(CCCCCCO)[C@@H]3C1=O` (stereo not given in full), the z-score is -0.327.

`O=C(NC1CC1)[C@@H]1c2ccccc2C(=O)N(Cc2cc(C(F)(F)F)cc(C(F)(F)F)c2)[C@H]1c1ccc(CO)cc1`: the z-score was -0.129.

Consider `C=CCC(OC(C)=O)[C@@H]1[C@@H](N(Cc2cccc3ccccc23)C(=O)c2ccc(-c3ccccc3)cc2)c2cc(OCCCO)ccc2N1C(=O)Cc1ccc2ccccc2c1` (stereo not given in full), for which the z-score was 0.547.
